Measurements reported in PubChem BioAssay (NCATS).
Records with an inconclusive call do not appear. A call without a number means that no potency is given here. The source made the active and inactive calls. Calls come from the whole dose curve; as a rule, active = well fitted curve in the direction sought with a large enough effect; inconclusive = small, poorly fitted or top-dose-only effect, or another doubt; inactive = no such curve, though single readings can be large; an effect the other way counts as inactive or inconclusive.

Legend:
[1] = qHTS of pediatric cancer cell lines to identify multiple opportunities for drug repurposing: Primary screen for Saos-2 cells (AID 1347097); note: nearly all actives have a fitted effect of over 40% in size; note: potency is the fitted concentration of half-maximal effect
Procedure, shortened: (§1)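 Quantitative HTS format: each compound titrated (MIPE 11 points from 0.78 nM, NPC 8 points from 0.59 nM) onto cells plated 5 hours earlier. After 48 h at 37 degrees C, CellTiter-Glo luminescence was recorded.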

[2] = qHTS of pediatric cancer cell lines to identify multiple opportunities for drug repurposing: Primary screen for NB1643 cells (AID 1347099); note: nearly all actives have a fitted effect of over 50% in size; note: potency is the fitted concentration of half-maximal effect
Procedure, shortened: as §1

[3] = qHTS of pediatric cancer cell lines to identify multiple opportunities for drug repurposing: Primary screen for BT-12 cells (AID 1347101); note: nearly all actives have a fitted effect of over 25% in size
Procedure, shortened: (§2)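 Cells (500-1,000/well) rested 5 h, then received compounds for 48 h; metabolically active cells were measured by CellTiter-Glo luminescence. Final concentrations spanned up to 46 µM (MIPE, 11-point) or 0.59 nM-46 µM (NPC, 8-point) in primary screens, 11-point in follow-ups.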

[4] = qHTS of pediatric cancer cell lines to identify multiple opportunities for drug repurposing: Primary screen for Rh18 cells (AID 1347102); note: nearly all actives have a fitted effect of over 65% in size
Procedure, shortened: (§3)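 Viability after 48 h compound treatment at 37C, 500-1,000 cells/well, read as ATP luminescence with CellTiter-Glo. Primary screens used 11-point (MIPE, 0.78 nM-46 µM) or 8-point (NPC, 0.59 nM-46 µM) final concentrations; follow-up screens used 11-point dilutions.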

[5] = qHTS of pediatric cancer cell lines to identify multiple opportunities for drug repurposing: Primary screen for RD cells (AID 1347104); note: nearly all actives have a fitted effect of over 55% in size
Procedure, shortened: as §1

[6] = qHTS of pediatric cancer cell lines to identify multiple opportunities for drug repurposing: Primary screen for MG 63 (6-TG R) cells (AID 1347105); note: nearly all actives have a fitted effect of over 50% in size
Procedure, shortened: as §1

[7] = qHTS of pediatric cancer cell lines to identify multiple opportunities for drug repurposing: Primary screen for control Hh wild type fibroblast cells (AID 1347106);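 note: series mostly up to about 46 µM; a drop in luminescence marks cytotoxicity and a rise apparent proliferation; nearly all actives have a fitted effect of over 55% in size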
Procedure, shortened: as §3

[8] = qHTS of pediatric cancer cell lines to identify multiple opportunities for drug repurposing: Primary screen for Rh30 cells (AID 1347107); note: series mostly up to about 46 µM; nearly all actives have a fitted effect of over 75% in size
Procedure, shortened: as §3

[9] = qHTS of pediatric cancer cell lines to identify multiple opportunities for drug repurposing: Primary screen for SK-N-SH cells (AID 1347098); note: nearly all actives have a fitted effect of over 65% in size; note: potency is the fitted concentration of half-maximal effect
Procedure, shortened: as §2

[10] = qHTS of pediatric cancer cell lines to identify multiple opportunities for drug repurposing: Primary screen for LAN-5 cells (AID 1347100)
Procedure, shortened: as §3

[11] = qHTS of pediatric cancer cell lines to identify multiple opportunities for drug repurposing: Primary screen for Rh41 cells (AID 1347108);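 note: series mostly up to about 46 µM; luminescence drop marks cytotoxic hits; nearly all actives have a fitted effect of over 70% in size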
Procedure, shortened: as §1

[12] = qHTS of pediatric cancer cell lines to identify multiple opportunities for drug repurposing: Primary screen for OHS-50 cells (AID 1347103); note: nearly all actives have a fitted effect of over 40% in size
Procedure, shortened: as §2

[13] = qHTS of pediatric cancer cell lines to identify multiple opportunities for drug repurposing: Confirmatory screen for NB1643 cells (AID 1347109); note: nearly all actives have a fitted effect of over 45% in size
Procedure, shortened: as §3

[14] = qHTS of pediatric cancer cell lines to identify multiple opportunities for drug repurposing: Confirmatory screen for SK-N-MC cells (AID 1347111);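 note: cells exposed to compound for 48 h before the readout; nearly all actives have a fitted effect of over 70% in size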; note: potency is the fitted concentration of half-maximal effect
Procedure, shortened: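 SK-N-MC cells at 500-1,000 cells/well in growth media were pre-incubated 5 h, then exposed to compounds at 11-point dilutions for 48 h at 37 degrees C, 5% CO2. Viability was read as CellTiter-Glo luminescence.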

[15] = qHTS of pediatric cancer cell lines to identify multiple opportunities for drug repurposing: Confirmatory screen for BT-12 cells (AID 1347112); note: nearly all actives have a fitted effect of over 55% in size
Procedure, shortened: as §3

[16] = qHTS of pediatric cancer cell lines to identify multiple opportunities for drug repurposing: Confirmatory screen for BT-37 cells (AID 1347117); note: nearly all actives have a fitted effect of over 55% in size
Procedure, shortened: as §3

[17] = qHTS of pediatric cancer cell lines to identify multiple opportunities for drug repurposing: Confirmatory screen for TC32 cells (AID 1347118); note: nearly all actives have a fitted effect of over 65% in size; note: potency is the fitted concentration of half-maximal effect
Procedure, shortened: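 Luminescent ATP read-out (CellTiter-Glo) of metabolically active TC32 cells after 48 h exposure. Concentration-response curves came from 11-point (MIPE, 0.78 nM–46 µM) or 8-point (NPC, 0.59 nM–46 µM) primary titrations; follow-up used 11 points.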

[18] = qHTS of pediatric cancer cell lines to identify multiple opportunities for drug repurposing: Confirmatory screen for A673 cells (AID 1347110); note: nearly all actives have a fitted effect of over 65% in size
Procedure, shortened: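 A673 cells at 500-1,000 cells/well were dosed 5 h after plating, in dilution series up to 46 uM final; primary runs used 8 or 11 points and confirmatory runs used 11 points. Viability was read by CellTiter-Glo luminescence after 48 h, against DMSO and 2.3 uM bortezomib controls.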

[19] = qHTS of pediatric cancer cell lines to identify multiple opportunities for drug repurposing: Confirmatory screen for SJ-GBM2 cells (AID 1347116); note: nearly all actives have a fitted effect of over 60% in size
Procedure, shortened: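 Viability measured as metabolically active cells via CellTiter-Glo luminescence following 48 hours of compound exposure, 11-point dilutions in confirmatory testing. 500-1,000 cells/well plated 5 hours before dosing; controls were DMSO and 2.3 µM bortezomib.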

[20] = qHTS of pediatric cancer cell lines to identify multiple opportunities for drug repurposing: Confirmatory screen for MG 63 (6-TG R) cells (AID 1347119); note: nearly all actives have a fitted effect of over 55% in size
Procedure, shortened: as §3

Compound | Potency [1] | Potency [2] | Potency [3] | Potency [4] | Potency [5] | Potency [6] | Potency [7] | Potency [8] | Potency [9] | Potency [10] | Potency [11] | Potency [12] | Potency [13] | Potency [14] | Potency [15] | Potency [16] | Potency [17] | Potency [18] | Potency [19] | Potency [20]
O=C(CBr)Nc1ccc(Cl)cc1C(=O)c1ccccc1F | inactive | inactive | inactive | inactive | inactive | inactive | inactive | inactive | – | – | – | – | – | – | – | – | – | – | – | –
CN1C[C@@H](NS(=O)(=O)N(C)C)C[C@@H]2c3cccc4c3c(cn4C)C[C@H]21 | inactive | – | inactive | inactive | inactive | inactive | inactive | inactive | inactive | inactive | inactive | – | – | – | – | – | – | – | – | –
CC(C)(O)C(Cl)(Cl)Cl | inactive | – | inactive | inactive | inactive | inactive | inactive | inactive | inactive | inactive | inactive | inactive | – | – | – | – | – | – | – | –
COc1ccc(CN2CCNCC2)c(OC)c1OC | inactive | – | inactive | inactive | inactive | inactive | inactive | inactive | inactive | inactive | – | inactive | – | – | – | – | – | – | – | –
CC1Sc2c(C(=O)O)c(=O)c3cc(F)c(N4CCNCC4)cc3n21 (stereo unspecified) | inactive | – | inactive | inactive | inactive | inactive | inactive | inactive | inactive | inactive | inactive | inactive | inactive | 14.7 µM (active) | inactive | inactive | 18.5 µM (active) | – | – | –
CN1[C@@H]2CC[C@H]1CC(OC(=O)c1cc(Cl)cc(Cl)c1)C2 (stereo partly specified) | 75 µM (active) | 0.001 µM (active) | inactive | inactive | – | inactive | inactive | inactive | – | – | inactive | – | inactive | inactive | inactive | – | inactive | inactive | inactive | inactive
Cc1c(Cl)c(=O)oc2cc(OP(=O)(OCCCl)OCCCl)ccc12 | inactive | – | inactive | inactive | inactive | inactive | inactive | inactive | inactive | inactive | inactive | inactive | – | – | – | – | – | – | – | –
CC1N=C(N)OC1c1ccccc1 (stereo unspecified) | inactive | – | inactive | inactive | inactive | – | inactive | inactive | inactive | inactive | – | inactive | – | – | – | – | – | – | – | –
ClCCCN1CCN(c2cccc(Cl)c2)CC1 | inactive | – | inactive | inactive | inactive | inactive | inactive | inactive | inactive | inactive | inactive | – | – | – | – | – | – | – | – | –
CN1C(=O)CN=C(c2ccccc2)c2cc([N+](=O)[O-])ccc21 | inactive | – | inactive | inactive | inactive | inactive | inactive | inactive | inactive | inactive | inactive | inactive | – | – | – | – | – | – | – | –
COc1cc(CC#N)cc(OC)c1OC | inactive | – | inactive | inactive | inactive | inactive | inactive | inactive | inactive | inactive | inactive | inactive | – | – | – | – | – | – | – | –
Cc1nnc2n1-c1sc(CCC(=O)N3CCOCC3)cc1C(c1ccccc1Cl)=NC2 | inactive | – | inactive | inactive | inactive | inactive | inactive | inactive | inactive | inactive | inactive | inactive | – | – | – | – | – | – | – | –
CN1C2CCC(C)(C)C1CC(OC(=O)C(O)(c1cccs1)c1cccs1)C2 (stereo unspecified) | inactive | inactive | inactive | inactive | inactive | inactive | inactive | inactive | – | – | inactive | – | – | – | – | – | – | – | – | –
COc1cc(CC(C)N)cc2c1OCO2 (stereo unspecified) | inactive | – | inactive | inactive | inactive | inactive | inactive | inactive | inactive | – | inactive | – | – | – | – | – | – | – | – | –
COP(=S)(OC)Oc1ccc(Sc2ccc(OP(=S)(OC)OC)cc2)cc1 | inactive | – | inactive | inactive | inactive | inactive | inactive | inactive | inactive | inactive | inactive | inactive | – | – | – | – | – | – | – | –
CCCN(CCC)CCc1c[nH]c2ccccc12 | – | inactive | inactive | inactive | – | inactive | inactive | inactive | inactive | – | – | – | – | – | – | – | – | – | – | –
CN1CCc2cc(Cl)c(O)cc2[C@H]2c3ccccc3CC[C@@H]21 | inactive | – | inactive | inactive | inactive | inactive | inactive | inactive | – | – | inactive | – | – | – | – | – | – | – | – | –
CN(C)CCc1c[nH]c2cccc(O)c12 | – | inactive | inactive | inactive | – | inactive | inactive | inactive | 35 µM (active) | – | inactive | inactive | – | – | – | – | – | – | – | –
CC1=C2[C@H]3OC(=O)[C@@H](C)[C@@H]3CC[C@@]2(C)C=CC1=O | – | inactive | inactive | inactive | inactive | – | inactive | inactive | inactive | inactive | inactive | inactive | – | – | – | – | – | – | – | –
CCC1(c2cccc(O)c2)CCCCN(C)C1 (stereo unspecified) | – | inactive | inactive | inactive | inactive | inactive | inactive | inactive | inactive | inactive | – | inactive | – | – | – | – | – | – | – | –
C[N+]1(CCC(C(N)=O)(c2ccccc2)c2ccccc2)CCCCC1 | – | inactive | inactive | inactive | inactive | inactive | inactive | inactive | inactive | inactive | – | inactive | – | – | – | – | – | – | – | –
NC1(c2ccccc2)CCCCC1 | – | inactive | – | inactive | – | inactive | inactive | inactive | inactive | inactive | – | – | – | – | – | – | – | – | – | –
CC(C)=CCN1CC[C@@]2(C)c3cc(O)ccc3C[C@@H]1[C@@H]2C | – | inactive | inactive | inactive | – | inactive | inactive | inactive | inactive | inactive | – | – | – | – | – | – | – | – | – | –
